Measurements published in PubChem BioAssay AID1347383 (Zoeller Lab, School of Medicine, Boston University, 2020).
Calls of active or inactive are those of the source.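 Rule for the calls: active = cell survival after UV exposure 2 SD above solvent-only control wells at 10 µM, confirmed on one or two repeats; inactive = the rest.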

Experiment: protection of CHO cells from pyrene-fatty acid UV killing, primary screen, phospholipid biosynthesis inhibitor project, ZR-82 cells, Analyticon library, screen 2 (AID 1347383);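 note: survival reflects blocked phospholipid synthesis cutting uptake of the phototoxic fatty acid; compound and fatty acid exposure 3 h then viability read next day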
Conditions: ZR-82 CHO cells, CellTiter Blue, at 10 µM, peroxisome-deficient CHO-K1 variant, with DGAT-1, DGAT-2 and ACAT inhibitors

Row | SMILES | outcome
1 | COc1ccc(OC2OC(COC3OCC(O)C(O)C3O)C(O)C(O)C2O)cc1OC (stereo not given) | inactive
2 | CC1=CC2C3C(C(C)=C4C3[C@@](C)(O)CC[C@H]3[C@H](C)C(=O)O[C@H]43)C13C2[C@@](C)(O)CC[C@H]1[C@H](C)C(=O)O[C@@H]13 (stereo not given in full) | inactive
3 | C/C=C(/COC(=O)/C(C)=C/C)C(=O)OC/C=C/c1ccc(OC)cc1 | inactive
4 | CCCCCCc1cc(O)c(C)c(OC(C)=O)c1O | inactive
5 | COc1cc(=O)oc(C(C)C(C)O)c1CO (stereo not given) | inactive
6 | CCC(C)C1NC(=O)C(Cc2ccccc2)NC(=O)C(CCCCCC(=O)C(O)CO)NC(=O)C2CCCCN2C1=O (stereo not given) | inactive
7 | O=c1c(O)c(-c2c(O)cccc2O)oc2cc(O)cc(O)c12 | inactive
8 | CC(C)=CCc1cc(C(=O)/C=C/c2ccc(O)cc2)c(O)cc1O | inactive
9 | CC1CCC2C(C(=O)O)=CC3C(O)C(C)(C)CC123 (stereo not given) | inactive
10 | C=C1NC(=O)C2CCCN2C1=O (stereo not given) | inactive
11 | Oc1cc(O)cc(CCCCCCCCCCc2cc(O)cc(O)c2)c1 | inactive
12 | C=CC#Cc1ccc(-c2cccs2)s1 | inactive
13 | CC(C)=CCCC1=CC(=O)OC1O (stereo not given) | inactive
14 | CC(=O)CCCCCCc1ccc2c(c1)OCO2 | inactive
15 | COC(=O)CC(O)C1OC(c2ccccc2)C(O)C1O (stereo not given) | inactive
16 | CCCCCC1=C(CO)C(O)C(O)CC1=O (stereo not given) | inactive
17 | CC(C)=CCc1c(O)cc2oc3cc(C)cc(O)c3c2c1C | inactive
18 | O=C(O)c1cc(O)c2c(c1)C(=O)c1cccc(O)c1C2=O | inactive
19 | CC/C=C\C/C=C\C/C=C\CCCCCCCC(=O)OCC(O)COC1OC(CO)C(O)C(O)C1O (stereo not given) | inactive
20 | CC(C)CNC(=O)/C=C/C=C/Cc1cccs1 | inactive
